Shown is part of a subset that was picked to be rich in the strongest signals.
Legend:
Experiment in all cases: glycan array binding signal (z-score within array); higher = stronger binding
Conditions in all cases: glycan notation: IUPAC condensed, linker removed
[1] = target: Gal(b1-4)GlcNAc(b1-3)Gal(b1-4)GlcNAc(b1-3)Gal(b1-4)GlcNAc(b1-2)Man(a1-3)[Gal(b1-4)GlcNAc(b1-3)Gal(b1-4)GlcNAc(b1-3)Gal(b1-4)GlcNAc(b1-2)Man(a1-6)]Man(b1-4)GlcNAc(b1-4)[Fuc(a1-6)]GlcNAc
How it was run: (§1)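 Glycan array binding is given as a within-array Z-score, which can be read as non-binding when negative. The arrays, 3228 of them, came from the Consortium for Functional Glycomics database and were retained only where the protein sequence was available. Z-scores were averaged across arrays of the same protein sequence at different concentrations or buffers and across linkers.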

[2] = target: Gal(b1-4)GlcNAc(b1-3)Gal(b1-4)GlcNAc(b1-3)Gal(b1-4)GlcNAc(b1-2)[Gal(b1-4)GlcNAc(b1-3)Gal(b1-4)GlcNAc(b1-3)Gal(b1-4)GlcNAc(b1-6)]Man(a1-6)[Gal(b1-4)GlcNAc(b1-3)Gal(b1-4)GlcNAc(b1-3)Gal(b1-4)GlcNAc(b1-2)Man(a1-3)]Man(b1-4)GlcNAc(b1-4)[Fuc(a1-6)]GlcNAc
How it was run: as §1

[3] = target: Gal(b1-4)GlcNAc(b1-3)Gal(b1-4)GlcNAc(b1-3)Gal(b1-4)GlcNAc(b1-3)Gal(b1-4)GlcNAc(b1-2)Man(a1-3)[Gal(b1-4)GlcNAc(b1-3)Gal(b1-4)GlcNAc(b1-3)Gal(b1-4)GlcNAc(b1-3)Gal(b1-4)GlcNAc(b1-2)Man(a1-6)]Man(b1-4)GlcNAc(b1-4)GlcNAc
How it was run: as §1

[4] = target: Gal(b1-4)GlcNAc(b1-3)Gal(b1-4)GlcNAc(b1-3)Gal(b1-4)GlcNAc(b1-3)Gal(b1-4)GlcNAc(b1-2)[Gal(b1-4)GlcNAc(b1-3)Gal(b1-4)GlcNAc(b1-3)Gal(b1-4)GlcNAc(b1-3)Gal(b1-4)GlcNAc(b1-6)]Man(a1-6)[Gal(b1-4)GlcNAc(b1-3)Gal(b1-4)GlcNAc(b1-3)Gal(b1-4)GlcNAc(b1-3)Gal(b1-4)GlcNAc(b1-2)Man(a1-3)]Man(b1-4)GlcNAc(b1-4)[Fuc(a1-6)]GlcNAc
How it was run: as §1

[5] = target: Gal(b1-4)GlcNAc(b1-3)Gal(b1-4)GlcNAc(b1-3)Gal(b1-4)GlcNAc(b1-3)Gal(b1-4)GlcNAc(b1-3)Gal(b1-4)GlcNAc(b1-2)[Gal(b1-4)GlcNAc(b1-3)Gal(b1-4)GlcNAc(b1-3)Gal(b1-4)GlcNAc(b1-3)Gal(b1-4)GlcNAc(b1-3)Gal(b1-4)GlcNAc(b1-6)]Man(a1-6)[Gal(b1-4)GlcNAc(b1-3)Gal(b1-4)GlcNAc(b1-3)Gal(b1-4)GlcNAc(b1-3)Gal(b1-4)GlcNAc(b1-3)Gal(b1-4)GlcNAc(b1-2)Man(a1-3)]Man(b1-4)GlcNAc(b1-4)[Fuc(a1-6)]GlcNAc
How it was run: as §1

[6] = target: Gal(b1-4)GlcNAc(b1-6)[Gal(b1-4)GlcNAc(b1-3)]GalNAc
How it was run: as §1

Gal3S(b1-3)GlcNAc = target: Gal3S(b1-3)GlcNAc
How it was run: as §1

Gal3S(b1-4)Glc6S = target: Gal3S(b1-4)Glc6S
How it was run: as §1

[7] = target: Gal3S(b1-4)[Fuc(a1-3)]GlcNAc6S
How it was run: as §1

GalNAc(b1-4)GlcNAc6S = target: GalNAc(b1-4)GlcNAc6S
How it was run: as §1

[8] = target: GlcNAc(a1-4)Gal(b1-4)GlcNAc(b1-3)Gal(b1-4)GlcNAc(b1-3)Gal(b1-4)GlcNAc
How it was run: as §1

[9] = target: GlcNAc(a1-4)Gal(b1-4)GlcNAc(b1-3)Gal(b1-4)[Fuc(a1-3)]GlcNAc(b1-3)Gal(b1-4)[Fuc(a1-3)]GlcNAc
How it was run: as §1

GlcNAc(b1-3)Fuc = target: GlcNAc(b1-3)Fuc
How it was run: as §1

[10] = target: GlcNAc(b1-3)Gal(b1-4)GlcNAc(b1-3)Gal(b1-4)GlcNAc(b1-2)Man(a1-3)[GlcNAc(b1-3)Gal(b1-4)GlcNAc(b1-3)Gal(b1-4)GlcNAc(b1-2)Man(a1-6)]Man(b1-4)GlcNAc(b1-4)[Fuc(a1-6)]GlcNAc
How it was run: as §1

GlcNAc(b1-3)GalNAc = target: GlcNAc(b1-3)GalNAc
How it was run: as §1

[11] = target: GlcNAc(b1-3)[GlcNAc(b1-6)]GalNAc
How it was run: as §1

Man(a1-6)Man = target: Man(a1-6)Man
How it was run: as §1

[12] = target: Neu5Ac(a2-3)Gal(b1-3)[Neu5Ac(a2-3)Gal(b1-4)]GlcNAc
How it was run: as §1

[13] = target: Neu5Ac(a2-3)Gal(b1-4)GlcNAc
How it was run: as §1

[14] = target: Neu5Ac(a2-3)Gal(b1-4)GlcNAc(b1-3)Gal(b1-4)GlcNAc(b1-2)Man(a1-3)[Neu5Ac(a2-3)Gal(b1-4)GlcNAc(b1-3)Gal(b1-4)GlcNAc(b1-2)Man(a1-6)]Man(b1-4)GlcNAc(b1-4)GlcNAc
How it was run: as §1

[15] = target: Neu5Ac(a2-3)Gal(b1-4)[Fuc(a1-3)]GlcNAc(b1-3)Gal(b1-4)[Fuc(a1-3)]GlcNAc(b1-3)Gal(b1-4)[Fuc(a1-3)]GlcNAc
How it was run: as §1

[16] = target: Neu5Ac(a2-3)Gal6S(b1-4)GlcNAc
How it was run: as §1

[17] = target: Neu5Ac(a2-3)[Neu5Ac(a2-6)]GalNAc
How it was run: as §1

[18] = target: Neu5Ac(a2-6)Gal(b1-4)GlcNAc(b1-2)Man(a1-3)[Neu5Ac(a2-3)Gal(b1-4)GlcNAc(b1-2)Man(a1-6)]Man(b1-4)GlcNAc(b1-4)GlcNAc
How it was run: as §1

[19] = target: Neu5Ac(a2-6)Gal(b1-4)GlcNAc(b1-3)Gal(b1-4)GlcNAc
How it was run: as §1

[20] = target: Neu5Ac(a2-6)Gal(b1-4)GlcNAc(b1-3)Gal(b1-4)GlcNAc(b1-3)[Neu5Ac(a2-6)Gal(b1-4)GlcNAc(b1-3)Gal(b1-4)GlcNAc(b1-6)]GalNAc
How it was run: as §1

[21] = target: Neu5Ac(a2-6)Gal(b1-4)GlcNAc(b1-6)[Gal(b1-3)GlcNAc(b1-3)]Gal(b1-4)Glc
How it was run: as §1

[22] = target: Neu5Ac(a2-6)GlcNAc(b1-4)GlcNAc
How it was run: as §1

Neu5Ac(a2-8)Neu5Ac = target: Neu5Ac(a2-8)Neu5Ac
How it was run: as §1

[23] = target: Neu5Ac(a2-8)Neu5Ac(a2-8)Neu5Ac(a2-3)Gal(b1-4)Glc
How it was run: as §1

[24] = target: Neu5Ac(a2-8)Neu5Ac(a2-8)Neu5Ac(a2-3)[GalNAc(b1-4)]Gal(b1-4)Glc
How it was run: as §1

B1: Gal 1 (Mus musculus), P16045 (protein)
chain: MACGLVASNLNLKPGECLKVRGEVASDAKSFVLNLGKDSNNLCLHFNPRFNAHGDANTIVCNTKEDGTWGTEHREPAFPFQPGSITEVCITFDQADLTIKLPDGHEFKFPNRLNMEAINYMAADGDFKIKCVAFE
Q: With B1 as the binder, how does the “glycan array binding signal (z-score)” value [1] read?
A: The value was 2.53.

Q: What about the “glycan array binding signal (z-score)” value [2] of the same binder?
A: Its value is 3.89.

Q: What about the “glycan array binding signal (z-score)” value [3] of the same binder?
A: The value was 2.54.

Q: What about the “glycan array binding signal (z-score)” value [4] of the same binder?
A: The value was 3.42.

Q: And the “glycan array binding signal (z-score)” value [5]?
A: The value was 3.46.

Q: What about the “glycan array binding signal (z-score)” value [6] of the same binder?
A: Its value is -0.011.

Q: And the “glycan array binding signal (z-score)” value (Gal3S(b1-3)GlcNAc)?
A: The value was 2.76.

Q: And the “glycan array binding signal (z-score)” value (Gal3S(b1-4)Glc6S)?
A: Its value is 0.672.

Q: What about the “glycan array binding signal (z-score)” value [7] of the same binder?
A: Its value is 2.69.

Q: What about the “glycan array binding signal (z-score)” value (GalNAc(b1-4)GlcNAc6S) of the same binder?
A: The value was -0.452.

Q: What about the “glycan array binding signal (z-score)” value [8] of the same binder?
A: Its value is -0.404.

Q: And the “glycan array binding signal (z-score)” value [9]?
A: Its value is -0.015.

Q: What about the “glycan array binding signal (z-score)” value (GlcNAc(b1-3)Fuc) of the same binder?
A: Its value is -0.43.

Q: What about the “glycan array binding signal (z-score)” value [10] of the same binder?
A: The value was -0.19.

Q: And the “glycan array binding signal (z-score)” value (GlcNAc(b1-3)GalNAc)?
A: Its value is -0.094.

Q: And the “glycan array binding signal (z-score)” value [11]?
A: Its value is -0.292.

Q: And the “glycan array binding signal (z-score)” value (Man(a1-6)Man)?
A: The value was 0.23.

Q: What about the “glycan array binding signal (z-score)” value [12] of the same binder?
A: The value was 0.068.

Q: What about the “glycan array binding signal (z-score)” value [13] of the same binder?
A: Its value is -0.256.

Q: And the “glycan array binding signal (z-score)” value [14]?
A: Its value is 1.31.

Q: And the “glycan array binding signal (z-score)” value [15]?
A: The value was -0.083.

Q: And the “glycan array binding signal (z-score)” value [16]?
A: Its value is -0.411.

Q: What about the “glycan array binding signal (z-score)” value [17] of the same binder?
A: The value was -0.3.

Q: And the “glycan array binding signal (z-score)” value [18]?
A: The value was -0.219.

Q: And the “glycan array binding signal (z-score)” value [19]?
A: The value was -0.348.

Q: What about the “glycan array binding signal (z-score)” value [20] of the same binder?
A: The value was 1.13.

Q: What about the “glycan array binding signal (z-score)” value [21] of the same binder?
A: Its value is 0.027.

Q: And the “glycan array binding signal (z-score)” value [22]?
A: Its value is -0.34.

Q: What about the “glycan array binding signal (z-score)” value (Neu5Ac(a2-8)Neu5Ac) of the same binder?
A: The value was -0.093.

Q: And the “glycan array binding signal (z-score)” value [23]?
A: The value was -0.347.

Q: What about the “glycan array binding signal (z-score)” value [24] of the same binder?
A: The value was -0.144.

Source: the supplement of paper PMC8728848
